Holding throughout (experiment): DAPPL (digital affinity profiling via proximity ligation, sequencing); 10 mM Tris-HCl pH 7.5, 50 mM NaCl, 1 mM DTT, 4% glycerol, room temperature, 30 min; GST-TFs on glutathione beads, 16-mer random dsDNA library, 0.1% formaldehyde crosslink after washing; high values mean tight binding
What all share (conditions): protein: recombinant; tags: N-terminal GST; dsDNA, one strand shown

Assay [1] deals with T1, ELK1 (Homo sapiens, UniProt P19419 1-428).
T1 sequence: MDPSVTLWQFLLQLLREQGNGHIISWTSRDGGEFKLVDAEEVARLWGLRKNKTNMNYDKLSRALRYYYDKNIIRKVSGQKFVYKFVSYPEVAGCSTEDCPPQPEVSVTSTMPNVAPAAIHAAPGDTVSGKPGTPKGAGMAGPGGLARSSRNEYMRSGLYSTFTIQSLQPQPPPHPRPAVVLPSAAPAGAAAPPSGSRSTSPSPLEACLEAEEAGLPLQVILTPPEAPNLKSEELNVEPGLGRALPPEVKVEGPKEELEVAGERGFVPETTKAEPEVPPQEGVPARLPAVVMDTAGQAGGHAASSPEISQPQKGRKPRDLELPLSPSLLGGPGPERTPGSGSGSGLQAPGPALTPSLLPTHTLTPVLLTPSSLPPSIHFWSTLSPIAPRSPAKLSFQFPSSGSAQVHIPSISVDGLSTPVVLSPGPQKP
A digest of the protocol: (§1)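 A tag-only sample was pooled with DNA-barcoded human transcription factors that had been expressed in yeast as GST fusions and captured on glutathione beads. The pools were incubated for 30 min at room temperature with 200 nmole of a random double-stranded 16-mer DNA library in Tris/NaCl/DTT/glycerol buffer, then washed, crosslinked with 0.1% formaldehyde, proximity-ligated (BsaI/T4 ligase, 1 h, 37 °C), PCR-amplified and sequenced on an Illumina NextSeq500. Binding signal is each hexamer's read frequency for a factor divided by its frequency for the tag-only sample.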

For assay [2], the target named is T2, GABPA (Homo sapiens, UniProt Q06546 1-454).
T2 sequence: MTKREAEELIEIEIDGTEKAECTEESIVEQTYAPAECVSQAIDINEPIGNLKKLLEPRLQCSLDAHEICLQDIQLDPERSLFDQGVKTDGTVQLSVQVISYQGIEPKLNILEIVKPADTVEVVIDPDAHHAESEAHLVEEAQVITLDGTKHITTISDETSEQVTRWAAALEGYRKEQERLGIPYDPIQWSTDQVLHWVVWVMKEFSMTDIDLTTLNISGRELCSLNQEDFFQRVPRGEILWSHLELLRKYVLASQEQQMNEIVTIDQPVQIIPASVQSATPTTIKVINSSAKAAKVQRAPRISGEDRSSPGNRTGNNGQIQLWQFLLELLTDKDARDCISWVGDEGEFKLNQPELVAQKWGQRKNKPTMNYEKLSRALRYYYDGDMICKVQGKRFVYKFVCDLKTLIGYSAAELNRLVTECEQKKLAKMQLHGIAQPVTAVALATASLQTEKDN
The method in brief: as §1

In assay [3] the target is T3, ERG (Homo sapiens, UniProt P11308 1-479).
T3 sequence: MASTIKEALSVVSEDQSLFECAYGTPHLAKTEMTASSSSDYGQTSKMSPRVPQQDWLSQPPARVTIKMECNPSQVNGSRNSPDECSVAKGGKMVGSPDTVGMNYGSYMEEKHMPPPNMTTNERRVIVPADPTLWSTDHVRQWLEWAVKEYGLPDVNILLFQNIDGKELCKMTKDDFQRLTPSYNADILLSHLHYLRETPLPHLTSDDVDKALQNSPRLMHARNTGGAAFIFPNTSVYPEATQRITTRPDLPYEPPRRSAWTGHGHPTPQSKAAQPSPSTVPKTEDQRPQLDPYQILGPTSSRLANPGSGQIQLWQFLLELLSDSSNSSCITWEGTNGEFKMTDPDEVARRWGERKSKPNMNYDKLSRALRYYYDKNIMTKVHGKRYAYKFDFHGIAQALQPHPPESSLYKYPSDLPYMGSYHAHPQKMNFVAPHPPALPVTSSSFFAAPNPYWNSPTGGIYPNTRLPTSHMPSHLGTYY
The method in brief: as §1

Assay [4] addresses ELF1 (Homo sapiens, UniProt P32519 1-619). The method in brief:
as §1

Assay [5] addresses T4, EHF (Homo sapiens, UniProt Q9NZC4 1-300).
T4 sequence: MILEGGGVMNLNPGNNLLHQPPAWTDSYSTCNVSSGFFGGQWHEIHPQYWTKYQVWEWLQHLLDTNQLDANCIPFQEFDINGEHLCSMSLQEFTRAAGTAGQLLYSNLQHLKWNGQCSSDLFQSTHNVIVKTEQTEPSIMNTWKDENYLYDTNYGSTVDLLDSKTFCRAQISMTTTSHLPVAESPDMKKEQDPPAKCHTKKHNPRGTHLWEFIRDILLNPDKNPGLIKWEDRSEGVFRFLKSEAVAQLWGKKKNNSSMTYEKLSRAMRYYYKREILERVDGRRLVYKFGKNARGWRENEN
The method in brief:
as §1

Assay [6] has as its target SPIB (Homo sapiens, UniProt Q01892 1-262). A digest of the protocol: as §1
Assay [7] has as its target T5, ELK3 (Homo sapiens, UniProt P41970 1-407).
T5 sequence: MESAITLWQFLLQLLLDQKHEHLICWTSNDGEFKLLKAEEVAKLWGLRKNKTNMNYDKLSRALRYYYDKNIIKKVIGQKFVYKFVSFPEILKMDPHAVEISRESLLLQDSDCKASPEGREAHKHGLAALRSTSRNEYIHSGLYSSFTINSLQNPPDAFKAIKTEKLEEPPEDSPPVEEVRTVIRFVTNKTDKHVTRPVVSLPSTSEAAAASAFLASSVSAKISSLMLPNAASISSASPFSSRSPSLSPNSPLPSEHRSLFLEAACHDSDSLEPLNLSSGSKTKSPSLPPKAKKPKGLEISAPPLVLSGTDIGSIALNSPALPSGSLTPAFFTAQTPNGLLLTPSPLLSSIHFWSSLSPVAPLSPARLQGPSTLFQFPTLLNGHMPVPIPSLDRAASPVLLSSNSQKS
The method in brief: as §1

For assay [8], the target named is T6, SPIC (Homo sapiens, UniProt Q8N5J4 1-248).
T6 sequence: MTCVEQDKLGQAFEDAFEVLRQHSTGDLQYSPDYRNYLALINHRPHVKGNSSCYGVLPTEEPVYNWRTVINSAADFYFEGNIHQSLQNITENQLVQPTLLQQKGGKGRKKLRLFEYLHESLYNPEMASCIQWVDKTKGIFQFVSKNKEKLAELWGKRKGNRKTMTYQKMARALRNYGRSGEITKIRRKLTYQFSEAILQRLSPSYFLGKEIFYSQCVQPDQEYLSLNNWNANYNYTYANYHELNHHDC
A digest of the protocol: as §1

The target of assay [9] is ELF4 (Homo sapiens, UniProt Q99607 1-663). A digest of the protocol:
as §1

Chain of ELF1 (P32519 whole entry): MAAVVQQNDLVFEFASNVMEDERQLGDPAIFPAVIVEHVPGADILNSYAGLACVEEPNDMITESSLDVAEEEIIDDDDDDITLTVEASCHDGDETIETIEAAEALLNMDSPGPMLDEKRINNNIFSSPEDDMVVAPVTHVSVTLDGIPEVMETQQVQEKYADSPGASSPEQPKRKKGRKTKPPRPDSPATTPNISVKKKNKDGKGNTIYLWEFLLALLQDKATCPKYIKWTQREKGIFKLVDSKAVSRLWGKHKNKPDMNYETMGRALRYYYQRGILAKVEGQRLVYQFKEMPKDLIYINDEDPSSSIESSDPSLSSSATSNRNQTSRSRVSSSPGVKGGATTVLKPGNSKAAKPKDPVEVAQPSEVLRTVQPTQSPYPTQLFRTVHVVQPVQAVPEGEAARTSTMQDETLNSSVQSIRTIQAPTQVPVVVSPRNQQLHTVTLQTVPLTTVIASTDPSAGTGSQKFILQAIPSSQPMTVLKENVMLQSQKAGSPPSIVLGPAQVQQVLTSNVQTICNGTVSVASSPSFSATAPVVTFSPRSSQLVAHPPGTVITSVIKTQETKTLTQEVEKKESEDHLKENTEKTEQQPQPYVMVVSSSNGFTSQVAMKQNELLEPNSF
Chain of SPIB (Q01892 whole entry): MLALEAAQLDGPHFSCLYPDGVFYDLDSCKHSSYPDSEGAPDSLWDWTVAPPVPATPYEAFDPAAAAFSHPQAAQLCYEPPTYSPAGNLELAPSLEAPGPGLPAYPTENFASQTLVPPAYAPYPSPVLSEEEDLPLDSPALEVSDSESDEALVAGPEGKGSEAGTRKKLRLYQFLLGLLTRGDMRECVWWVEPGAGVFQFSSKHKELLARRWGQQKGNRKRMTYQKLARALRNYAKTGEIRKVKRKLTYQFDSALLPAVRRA
Chain of ELF4 (Q99607 whole entry): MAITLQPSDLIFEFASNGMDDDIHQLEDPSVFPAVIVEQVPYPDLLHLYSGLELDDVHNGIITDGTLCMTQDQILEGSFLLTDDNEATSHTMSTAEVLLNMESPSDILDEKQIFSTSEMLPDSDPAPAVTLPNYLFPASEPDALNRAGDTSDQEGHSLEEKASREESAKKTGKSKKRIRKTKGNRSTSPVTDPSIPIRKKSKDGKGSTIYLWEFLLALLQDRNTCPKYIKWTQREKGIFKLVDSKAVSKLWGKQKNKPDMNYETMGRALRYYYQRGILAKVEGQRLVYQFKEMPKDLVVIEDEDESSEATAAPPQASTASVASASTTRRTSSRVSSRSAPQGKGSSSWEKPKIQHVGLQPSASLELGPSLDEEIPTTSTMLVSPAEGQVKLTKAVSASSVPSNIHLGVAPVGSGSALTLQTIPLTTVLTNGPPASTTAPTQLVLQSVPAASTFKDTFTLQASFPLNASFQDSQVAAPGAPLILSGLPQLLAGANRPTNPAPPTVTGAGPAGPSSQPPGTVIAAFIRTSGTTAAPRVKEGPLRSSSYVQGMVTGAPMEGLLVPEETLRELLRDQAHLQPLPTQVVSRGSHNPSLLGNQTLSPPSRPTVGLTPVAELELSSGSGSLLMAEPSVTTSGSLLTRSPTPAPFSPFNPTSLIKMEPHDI

Take GCTGGT: the binding signal in assay [1] was 1.23 fold enrichment (6-mer frequency, TF over GST control); in [2] it was 1.15 fold enrichment (6-mer frequency, TF over GST control); in assay [3], 1.28 fold enrichment (6-mer frequency, TF over GST control); in [4], 1.04 fold enrichment (6-mer frequency, TF over GST control); in [5] it was 1.2 fold enrichment (6-mer frequency, TF over GST control); in assay [6], 1.18 fold enrichment (6-mer frequency, TF over GST control). In addition, the binding signal is 1.19 fold enrichment (6-mer frequency, TF over GST control) in assay [7]; 1.08 fold enrichment (6-mer frequency, TF over GST control) in assay [8]; 1.11 fold enrichment (6-mer frequency, TF over GST control) in [9].

(Values after publication PMC7862700, “An all-to-all approach to the identification of sequence-specific readers for epigenetic DNA modifications on cytosine”.)
